In PMC7826789 (International Journal of Molecular Sciences, 2021):

system: TSSK1B; details: Compound Concentration (nM):1000
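Further: KINOMEscan scanMAX binding as percent activity remaining versus control; lower means stronger binding.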

Row | Structure (SMILES) | Percent Control
1 | CN1CCN(C(=O)c2ccc(NC(=O)Nc3ccc(N(C)c4ccnc(Nc5ccc(CS(C)(=O)=O)cc5)n4)cc3)cc2)CC1.Cl [GW830263A] | 96%
2 | COc1cc2ncnc(Nc3ccc4c(cnn4Cc4ccccc4)c3)c2cc1OC.Cl [GW282449A] | 100%
3 | CC1=C(C(=O)Nc2ccc3[nH]ncc3c2)C(c2ccc3ccccc3c2)CC(=O)N1 (stereo not shown) [GSK270822A] | 97%
4 | O=C(Nc1n[nH]c2nc(-c3ccc(O)cc3)c(Br)cc12)C1CC1 [SB-725317] | 100%
5 | CCS(=O)(=O)c1ccc(OC)c(Nc2ncc(-c3cccc(F)c3)o2)c1 [GW621970X] | 100%
6 | COc1ccc2cc(-c3c(-c4ccncc4)nc(-c4ccc(S(C)(=O)=O)cc4C)n3C)ccc2c1 [SB-633825] | 74%
7 | COc1ccccc1-c1cc(/C=C2\C(=O)Nc3ncc(Br)cc32)cc(Br)c1O [GW442130X] | 75%
8 | CN(C)c1cc2c(Nc3ccc4c(cnn4Cc4ccccc4)c3)ncnc2cn1 [GW282974X] | 100%
9 | COc1ccc2[nH]c3c4[nH]c5ccc(OC)cc5c4c4c(c3c2c1)C(=O)NC4=O [GW296115X] | 89%
10 | COc1cccc(-n2ncc3c(N/N=C/c4ccncc4)ncnc32)c1 [GW784752X] | 100%
11 | CC1=C(C(=O)Nc2ccc3[nH]ncc3c2)C(c2ccc(Cl)c(Cl)c2)CC(=O)N1 (stereo not shown) [GSK299115A] | 93%
12 | COc1ccc(COc2ccc(Cc3cnc(N)nc3N)cc2OC)cc1 [GW632580X] | 100%
13 | NS(=O)(=O)c1ccc(N/N=C2\C(=O)Nc3ccc(Cl)cc32)cc1 [GW280670X] | 100%
14 | COc1cccc(-c2c[nH]c3c(N/N=C/c4ccncc4)ncnc23)c1 [GW814408X] | 98%
15 | COC(=O)Nc1nc2ccc(Oc3ccc(NC(=O)Nc4cc(C(F)(F)F)ccc4F)cc3)cc2s1.Cl [GW693917A] | 92%
16 | COc1ccc2c(-c3ccnc(Nc4cccc(OC(F)(F)F)c4)n3)cnn2n1 [GW810372X] | 100%
17 | NS(=O)(=O)c1ccc(N/N=C2\C(=O)Nc3ccc(-c4cnco4)cc32)cc1 [GW276655] | 100%
18 | Cl.c1ccc(Cc2nc3ccc(Nc4ncnc5ccccc45)cc3[nH]2)cc1 [GR269666A] | 70%
19 | C/C(Nc1ccc(S(N)(=O)=O)cc1)=C1/C(=O)Nc2ccccc21 [GW335962X] | 100%
20 | COc1cc(N2CCN(C(C)C)CC2)ccc1Nc1nc(Nc2ccc(F)cc2C(=O)NC[C@@H](O)CO)c2cc[nH]c2n1 [GSK1392956A] | 42%

Row | Structure (SMILES) | Percent Control
21 | Nc1ncnc2occ(-c3ccc(NC(=O)Nc4cc(C(F)(F)F)ccc4F)cc3)c12 [GW770249X] | 100%
22 | CC(C)COC(=O)c1ccc2c(c1)/C(=C/Nc1ccc(S(N)(=O)=O)cc1)C(=O)N2 [GW416981X] | 100%
23 | Cl.O=C(Nc1ccc(Oc2ccc3[nH]c(NC(=O)c4ccccc4)nc3c2)cc1)Nc1cc(C(F)(F)F)ccc1F [GW709042A] | 100%
24 | CCc1ccc(Oc2nccc(-c3c(-c4ccc(F)cc4)ncn3C3CCNCC3)n2)cc1 [SB-242719] | 99%
25 | COc1cc(C)c(N(C)C(=O)CN(C)C)cc1Nc1nc(Nc2cccc(F)c2C(N)=O)c2cc[nH]c2n1 [GSK2219385] | 100%
26 | NS(=O)(=O)c1ccc(Nc2ncc(-c3ccccc3)o2)cc1 [GW572399X] | 100%
27 | CCS(=O)(=O)c1ccc(OC)c(Nc2ncc(-c3cccc(OC)c3)o2)c1 [GW580509X] | 100%
28 | C[C@@H](Oc1cc(-n2cnc3ccc(OC4CCN(C)CC4)cc32)sc1C(N)=O)c1ccccc1Cl [GSK579289A] | 71%
29 | COc1cc2ncn(-c3cc(O[C@H](C)c4ccccc4Cl)c(C(N)=O)s3)c2cc1OC [GSK237701A] | 74%
30 | O=C1Nc2ccc(C(=O)c3ccco3)cc2C1=Cc1cc(Cl)c(O)c(Cl)c1 [GW406108X] | 100%
31 | Cc1cc(O)cc(C)c1/C=C/c1cncc(C(N)=O)c1 [GW435821X] | 100%
32 | COc1cc(/C=N/Nc2ncnc3[nH]ncc23)ccc1O [GW578748X] | 100%
33 | COc1cc(C=NNc2ncnc3c2cnn3-c2ccccc2)ccc1O [GW513184X] | 98%
34 | NS(=O)(=O)c1ccc(N/N=C2\C(=O)Nc3ccc(C(=O)NCCc4c[nH]cn4)cc32)cc1 [GW300660X] | 100%
35 | Cl.O=C(Nc1ccc(Oc2ccc3[nH]c(NC(=O)c4ccco4)nc3c2)cc1)Nc1cc(C(F)(F)F)ccc1F [GW683134A] | 100%
36 | CN(C)CCNC(=O)Nc1ccc(N(C)c2ccnc(Nc3ccc(CS(C)(=O)=O)cc3)n2)cc1.Cl [GW830900A] | 100%
37 | CCn1c(-c2nonc2N)nc2c(C#CC(C)(C)O)nc(OCCNC)cc21.Cl [GSK949675] | 90%
38 | NS(=O)(=O)c1ccc(N/N=C2\C(=O)Nc3ccc(C(=O)NCc4ccncc4)cc32)cc1 [GW300657X] | 100%
39 | Cl.O=S1CCN(Cc2ccc(-c3ccc4ncnc(Nc5ccc(OCc6ccccc6)c(F)c5)c4c3)o2)CC1 [GW576924A] | 90%
40 | Cl.O=C(O[C@H]1CN[C@H](C#Cc2cc3ncnc(Nc4ccc5c(cnn5Cc5ccccc5)c4)c3s2)C1)N1CCOCC1 [GSK200398A] | 100%
